This is an account of results in ChEMBL document CHEMBL1961873, “Compounds: GSK PKIS; Assays: Nanosyn kinase panel” (2012).

Experiment [1] addresses T1, Tyrosine-protein kinase ITK/TSK (Homo sapiens) (UniProt Q08881).
T1 sequence (whole entry): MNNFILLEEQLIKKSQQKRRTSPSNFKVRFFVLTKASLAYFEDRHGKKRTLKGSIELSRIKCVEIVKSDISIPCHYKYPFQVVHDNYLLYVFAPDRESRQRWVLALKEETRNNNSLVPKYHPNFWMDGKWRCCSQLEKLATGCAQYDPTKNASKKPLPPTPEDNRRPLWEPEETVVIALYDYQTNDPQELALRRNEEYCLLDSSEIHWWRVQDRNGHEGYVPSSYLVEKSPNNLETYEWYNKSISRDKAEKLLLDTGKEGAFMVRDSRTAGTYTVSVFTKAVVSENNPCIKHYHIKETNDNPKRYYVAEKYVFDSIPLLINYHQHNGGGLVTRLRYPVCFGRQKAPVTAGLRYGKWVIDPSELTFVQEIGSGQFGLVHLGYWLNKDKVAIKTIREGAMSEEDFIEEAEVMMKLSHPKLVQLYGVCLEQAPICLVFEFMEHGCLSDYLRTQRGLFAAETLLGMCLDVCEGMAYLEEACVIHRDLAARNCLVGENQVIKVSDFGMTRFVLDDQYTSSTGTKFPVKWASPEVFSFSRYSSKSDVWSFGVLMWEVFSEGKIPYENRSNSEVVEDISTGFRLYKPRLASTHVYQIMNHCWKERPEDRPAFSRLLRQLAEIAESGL
The settings on record: at 1 µM.

Experiment [2] concerns the target Tyrosine-protein kinase JAK1 (Homo sapiens) (UniProt P23458). The settings on record: at 0.1 µM.
Experiment [3] has the same target. The settings on record: at 1 µM.
The target in experiment [4] is Tyrosine-protein kinase JAK2 (Homo sapiens) (UniProt O60674). The conditions noted are these: at 0.1 µM.
Chain of Tyrosine-protein kinase JAK2 (Homo sapiens) (O60674 whole entry): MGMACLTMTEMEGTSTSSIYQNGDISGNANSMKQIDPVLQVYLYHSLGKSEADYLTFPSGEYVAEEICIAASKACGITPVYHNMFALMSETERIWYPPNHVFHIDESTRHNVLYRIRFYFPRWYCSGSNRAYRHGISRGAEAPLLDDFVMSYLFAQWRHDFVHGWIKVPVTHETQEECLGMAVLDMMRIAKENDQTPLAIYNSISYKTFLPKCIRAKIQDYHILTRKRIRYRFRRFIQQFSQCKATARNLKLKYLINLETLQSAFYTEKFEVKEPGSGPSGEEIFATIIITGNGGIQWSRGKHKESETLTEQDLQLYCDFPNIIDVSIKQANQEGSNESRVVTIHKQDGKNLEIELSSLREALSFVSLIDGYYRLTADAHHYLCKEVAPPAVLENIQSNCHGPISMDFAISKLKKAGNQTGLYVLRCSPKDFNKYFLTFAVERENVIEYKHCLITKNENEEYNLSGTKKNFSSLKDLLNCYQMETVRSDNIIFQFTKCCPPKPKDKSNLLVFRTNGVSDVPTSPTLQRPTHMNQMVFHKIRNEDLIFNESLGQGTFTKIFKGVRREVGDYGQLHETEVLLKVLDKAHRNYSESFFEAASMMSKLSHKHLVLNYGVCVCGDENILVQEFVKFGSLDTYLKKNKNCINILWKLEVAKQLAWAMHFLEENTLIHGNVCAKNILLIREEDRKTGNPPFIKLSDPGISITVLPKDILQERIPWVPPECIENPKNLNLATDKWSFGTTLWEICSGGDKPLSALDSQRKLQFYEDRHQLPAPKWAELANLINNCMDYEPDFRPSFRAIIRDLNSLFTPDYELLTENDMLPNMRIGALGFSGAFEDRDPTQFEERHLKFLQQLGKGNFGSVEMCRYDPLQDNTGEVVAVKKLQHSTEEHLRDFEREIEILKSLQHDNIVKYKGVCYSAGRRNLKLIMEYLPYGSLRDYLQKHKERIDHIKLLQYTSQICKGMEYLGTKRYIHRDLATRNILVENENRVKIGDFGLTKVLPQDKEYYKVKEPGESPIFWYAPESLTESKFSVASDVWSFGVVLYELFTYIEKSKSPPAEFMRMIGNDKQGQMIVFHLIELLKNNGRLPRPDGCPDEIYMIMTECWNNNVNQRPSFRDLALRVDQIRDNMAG
For experiment [5] the target is unchanged. The conditions noted are these: at 1 µM.
The target in experiment [6] is T2, Tyrosine-protein kinase JAK3 (Homo sapiens) (UniProt P52333).
T2 sequence (whole entry): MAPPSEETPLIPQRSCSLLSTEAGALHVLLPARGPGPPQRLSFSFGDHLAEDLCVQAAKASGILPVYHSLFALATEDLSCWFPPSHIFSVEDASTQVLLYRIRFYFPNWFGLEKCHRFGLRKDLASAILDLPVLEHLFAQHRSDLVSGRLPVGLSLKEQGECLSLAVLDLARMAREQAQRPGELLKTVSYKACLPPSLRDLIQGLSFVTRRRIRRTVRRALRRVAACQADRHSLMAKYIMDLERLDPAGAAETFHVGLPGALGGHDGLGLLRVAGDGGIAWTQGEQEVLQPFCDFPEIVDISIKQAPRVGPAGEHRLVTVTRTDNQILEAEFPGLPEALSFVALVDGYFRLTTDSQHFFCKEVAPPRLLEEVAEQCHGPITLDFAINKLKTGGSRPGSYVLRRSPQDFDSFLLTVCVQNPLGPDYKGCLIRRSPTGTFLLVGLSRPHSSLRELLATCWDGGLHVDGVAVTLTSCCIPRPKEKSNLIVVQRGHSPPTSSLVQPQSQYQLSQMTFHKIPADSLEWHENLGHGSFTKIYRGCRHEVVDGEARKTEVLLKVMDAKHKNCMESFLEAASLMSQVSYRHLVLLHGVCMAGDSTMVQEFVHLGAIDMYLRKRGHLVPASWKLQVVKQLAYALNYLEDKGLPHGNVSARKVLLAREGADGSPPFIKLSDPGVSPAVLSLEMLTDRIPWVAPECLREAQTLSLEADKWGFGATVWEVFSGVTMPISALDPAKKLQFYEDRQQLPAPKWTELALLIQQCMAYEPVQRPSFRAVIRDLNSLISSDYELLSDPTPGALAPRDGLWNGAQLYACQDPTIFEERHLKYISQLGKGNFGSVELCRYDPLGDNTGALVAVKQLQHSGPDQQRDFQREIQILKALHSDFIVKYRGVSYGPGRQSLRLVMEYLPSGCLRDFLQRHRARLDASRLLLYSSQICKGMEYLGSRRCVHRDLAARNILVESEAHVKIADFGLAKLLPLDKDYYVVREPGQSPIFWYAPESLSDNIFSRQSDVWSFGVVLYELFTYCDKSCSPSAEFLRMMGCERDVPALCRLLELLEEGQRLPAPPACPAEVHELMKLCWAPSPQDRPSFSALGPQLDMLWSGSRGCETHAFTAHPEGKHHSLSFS
The conditions noted are these: at 0.1 µM.

Experiment [7] addresses T2, Tyrosine-protein kinase JAK3 (Homo sapiens). The settings on record: at 1 µM.
The target of experiment [8] is Vascular endothelial growth factor receptor 2 (Homo sapiens) (UniProt P35968). The settings on record: at 0.1 µM.
Experiment [9] has the same target. The settings on record: at 1 µM.
Experiment [10] addresses Mast/stem cell growth factor receptor Kit (Homo sapiens) (UniProt P10721). The conditions noted are these: at 0.1 µM.
Experiment [11] has the same target. The settings on record: at 1 µM.
Experiment [12] concerns Mast/stem cell growth factor receptor Kit (Homo sapiens), P10721 [D816V]. The conditions noted are these: at 0.1 µM.
Chain of Mast/stem cell growth factor receptor Kit (Homo sapiens), P10721 [D816V] (P10721 whole entry D816V): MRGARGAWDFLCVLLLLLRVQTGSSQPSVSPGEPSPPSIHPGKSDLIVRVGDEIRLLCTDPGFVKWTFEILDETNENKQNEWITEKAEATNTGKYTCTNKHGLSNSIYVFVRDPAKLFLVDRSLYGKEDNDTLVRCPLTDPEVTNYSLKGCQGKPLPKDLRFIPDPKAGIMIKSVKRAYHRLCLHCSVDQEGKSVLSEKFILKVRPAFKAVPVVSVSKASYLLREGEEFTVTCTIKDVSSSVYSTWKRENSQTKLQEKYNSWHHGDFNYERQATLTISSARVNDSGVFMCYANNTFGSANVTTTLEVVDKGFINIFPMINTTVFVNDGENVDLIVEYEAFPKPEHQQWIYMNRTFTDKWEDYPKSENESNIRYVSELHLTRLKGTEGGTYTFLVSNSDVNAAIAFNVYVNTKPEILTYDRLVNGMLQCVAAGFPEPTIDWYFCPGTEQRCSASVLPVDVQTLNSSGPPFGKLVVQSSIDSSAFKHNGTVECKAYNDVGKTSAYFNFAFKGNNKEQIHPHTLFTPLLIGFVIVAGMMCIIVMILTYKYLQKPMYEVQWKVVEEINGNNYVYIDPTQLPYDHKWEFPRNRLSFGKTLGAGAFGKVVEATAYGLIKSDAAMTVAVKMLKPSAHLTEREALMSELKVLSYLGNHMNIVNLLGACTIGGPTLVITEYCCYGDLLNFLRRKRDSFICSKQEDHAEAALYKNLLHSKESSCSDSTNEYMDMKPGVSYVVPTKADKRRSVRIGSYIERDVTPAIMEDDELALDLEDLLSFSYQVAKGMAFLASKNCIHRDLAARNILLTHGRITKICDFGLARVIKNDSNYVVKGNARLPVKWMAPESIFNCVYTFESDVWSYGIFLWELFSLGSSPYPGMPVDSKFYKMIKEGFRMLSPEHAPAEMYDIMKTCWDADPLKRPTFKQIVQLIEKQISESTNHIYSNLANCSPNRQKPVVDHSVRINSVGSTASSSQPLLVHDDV
For experiment [13] the test system is unchanged. The settings on record: at 1 µM.
In experiment [14] the test system is Mast/stem cell growth factor receptor Kit (Homo sapiens), P10721 [T670I]. The settings on record: at 0.1 µM.
Chain of Mast/stem cell growth factor receptor Kit (Homo sapiens), P10721 [T670I] (P10721 whole entry T670I): as the sequence (P10721 whole entry D816V) above, with T670I, V816D counted along it
Experiment [15] shares this test system. The conditions noted are these: at 1 µM.
The subject of experiment [16] is Mast/stem cell growth factor receptor Kit (Homo sapiens), P10721 [V560G]. The conditions noted are these: at 0.1 µM.
Experiment [17] shares this test system. The conditions noted are these: at 1 µM.
The target in experiment [18] is Tyrosine-protein kinase Lck (Homo sapiens) (UniProt P06239). The conditions noted are these: at 0.1 µM.
Chain of Tyrosine-protein kinase Lck (Homo sapiens) (P06239 2-509 limits assumed): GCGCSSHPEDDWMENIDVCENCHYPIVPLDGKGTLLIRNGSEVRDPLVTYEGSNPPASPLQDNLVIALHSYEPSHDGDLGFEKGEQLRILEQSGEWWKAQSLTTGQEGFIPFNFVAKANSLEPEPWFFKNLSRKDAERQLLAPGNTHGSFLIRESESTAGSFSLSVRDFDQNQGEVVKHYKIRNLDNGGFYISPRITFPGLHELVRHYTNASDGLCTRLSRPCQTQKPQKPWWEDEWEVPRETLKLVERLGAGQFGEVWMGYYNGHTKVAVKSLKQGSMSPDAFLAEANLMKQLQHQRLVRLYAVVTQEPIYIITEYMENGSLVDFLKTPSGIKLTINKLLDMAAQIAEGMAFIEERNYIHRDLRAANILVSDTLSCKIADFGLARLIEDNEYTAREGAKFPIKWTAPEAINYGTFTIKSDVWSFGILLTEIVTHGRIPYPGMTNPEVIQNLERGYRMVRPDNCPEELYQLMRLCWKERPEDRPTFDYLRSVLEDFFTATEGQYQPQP
Experiment [19] shares this target. The conditions noted are these: at 1 µM.
The target of experiment [20] is Leukocyte tyrosine kinase receptor (Homo sapiens) (UniProt P29376). The conditions noted are these: at 0.1 µM.
Chain of Leukocyte tyrosine kinase receptor (Homo sapiens) (P29376 whole entry): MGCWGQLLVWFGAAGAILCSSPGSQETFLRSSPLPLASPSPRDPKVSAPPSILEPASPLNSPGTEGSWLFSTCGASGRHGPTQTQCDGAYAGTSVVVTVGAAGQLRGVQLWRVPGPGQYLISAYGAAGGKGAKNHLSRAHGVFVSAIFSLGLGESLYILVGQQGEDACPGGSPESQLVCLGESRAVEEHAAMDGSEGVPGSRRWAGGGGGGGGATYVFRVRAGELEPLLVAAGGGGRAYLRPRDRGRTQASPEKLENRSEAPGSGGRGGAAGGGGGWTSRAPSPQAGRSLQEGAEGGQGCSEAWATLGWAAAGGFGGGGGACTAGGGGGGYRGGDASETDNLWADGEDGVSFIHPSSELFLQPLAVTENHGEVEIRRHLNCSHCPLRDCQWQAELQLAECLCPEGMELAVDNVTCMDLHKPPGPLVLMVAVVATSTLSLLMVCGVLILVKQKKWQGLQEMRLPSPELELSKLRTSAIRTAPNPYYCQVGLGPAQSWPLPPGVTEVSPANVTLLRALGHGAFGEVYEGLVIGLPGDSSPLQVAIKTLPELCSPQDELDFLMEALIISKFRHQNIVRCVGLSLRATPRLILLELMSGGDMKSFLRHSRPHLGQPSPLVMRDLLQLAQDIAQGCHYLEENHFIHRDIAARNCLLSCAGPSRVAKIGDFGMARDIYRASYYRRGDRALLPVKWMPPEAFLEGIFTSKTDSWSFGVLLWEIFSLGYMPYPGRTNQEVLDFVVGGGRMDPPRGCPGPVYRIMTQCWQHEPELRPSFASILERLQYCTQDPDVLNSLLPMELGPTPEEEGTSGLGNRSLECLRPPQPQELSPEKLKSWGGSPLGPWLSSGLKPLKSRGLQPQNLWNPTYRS

Chain of Mast/stem cell growth factor receptor Kit (Homo sapiens), P10721 [V560G] (P10721 whole entry V560G): as the sequence (P10721 whole entry D816V) above, with V560G, V816D counted along it
Chain of Tyrosine-protein kinase JAK1 (Homo sapiens) (P23458 whole entry): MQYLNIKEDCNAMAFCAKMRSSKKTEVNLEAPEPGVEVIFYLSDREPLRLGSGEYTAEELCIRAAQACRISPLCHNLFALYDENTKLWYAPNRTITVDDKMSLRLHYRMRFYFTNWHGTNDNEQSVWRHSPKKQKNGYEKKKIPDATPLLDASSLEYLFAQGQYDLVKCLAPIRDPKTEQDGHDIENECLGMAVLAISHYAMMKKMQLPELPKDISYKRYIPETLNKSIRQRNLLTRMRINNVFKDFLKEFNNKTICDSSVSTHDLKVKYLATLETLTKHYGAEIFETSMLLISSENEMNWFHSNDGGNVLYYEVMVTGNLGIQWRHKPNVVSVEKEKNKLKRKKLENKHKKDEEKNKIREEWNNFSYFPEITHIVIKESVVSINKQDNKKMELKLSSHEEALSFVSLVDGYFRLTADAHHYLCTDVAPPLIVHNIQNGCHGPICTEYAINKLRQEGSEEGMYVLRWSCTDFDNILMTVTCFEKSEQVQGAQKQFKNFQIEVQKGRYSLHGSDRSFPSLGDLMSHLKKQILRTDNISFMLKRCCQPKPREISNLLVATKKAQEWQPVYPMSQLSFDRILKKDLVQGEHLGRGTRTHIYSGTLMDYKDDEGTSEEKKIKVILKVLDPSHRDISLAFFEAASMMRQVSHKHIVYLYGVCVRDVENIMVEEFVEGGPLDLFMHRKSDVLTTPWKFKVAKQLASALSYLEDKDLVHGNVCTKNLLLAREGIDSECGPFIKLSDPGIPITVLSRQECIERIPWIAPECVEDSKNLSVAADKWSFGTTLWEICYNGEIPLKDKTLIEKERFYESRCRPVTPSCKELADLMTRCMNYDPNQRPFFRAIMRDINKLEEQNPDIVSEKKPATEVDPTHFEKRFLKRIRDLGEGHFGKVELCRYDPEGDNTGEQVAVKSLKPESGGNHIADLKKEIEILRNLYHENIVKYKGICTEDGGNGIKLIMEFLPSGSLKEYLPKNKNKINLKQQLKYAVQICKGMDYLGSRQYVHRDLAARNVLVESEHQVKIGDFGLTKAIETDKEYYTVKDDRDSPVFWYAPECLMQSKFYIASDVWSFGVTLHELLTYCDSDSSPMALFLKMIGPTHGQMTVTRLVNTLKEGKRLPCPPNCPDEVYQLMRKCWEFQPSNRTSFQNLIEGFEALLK
Chain of Mast/stem cell growth factor receptor Kit (Homo sapiens) (P10721 whole entry): as the sequence (P10721 whole entry D816V) above, with V816D counted along it

As for `Cn1c(-c2nonc2N)nc2cnccc21`, the inhibition in [1] was 1.68%; in [2] it was 4.75%; in experiment [3], 2.08%; in experiment [4], 1.45%; in experiment [5], 1.42%; in experiment [6] it was -1.06%. The inhibition in [7] is -0.29%; in experiment [8] it was 4.81%; in experiment [9], 12.2%; in experiment [10] it was 4.67%; in experiment [11], 5.33%; in experiment [12], 1.72%. Moreover, the inhibition in experiment [13] is 2.94%; in [14], 2.83%; in experiment [15], 2.49%; in [16], -0.55%; in experiment [17], -0.31%; in experiment [18] it was 2.46%. Also, the values for the inhibition in [19] and in experiment [20] were 3.49% and 2.56%, respectively.
Regarding `Cc1nnc(-c2cccc(-c3ccc(C(=O)NCC4CC4)cc3)c2)o1`, the inhibition is 2.05% in experiment [1]; 2.76% in experiment [2]; 9.78% in experiment [3]; 1.87% in experiment [4]; 2.79% in experiment [5]; -1.21% in experiment [6]. Moreover, the inhibition in [7] came to 0.46%; in [8] it was 6.85%; in [9], 9.47%; in experiment [10], 7.19%; in experiment [11], 9.77%; in experiment [12] it was 1.04%. Moreover, the inhibition in experiment [13] came out at 7.79%; in experiment [14] it was 5.46%; in experiment [15], 5.66%; in [16], 0.29%; in experiment [17], 2.8%; in [18], 2.77%. Further, the inhibition in [19] is 2.64%; in experiment [20], 4.15%.
As for `N#Cc1cccc(Nc2ncc(-c3ccccc3)o2)c1`, the inhibition is 2.42% in [1]; 0.52% in [2]; 10.7% in [3]; 0.78% in experiment [4]; 0.35% in experiment [5]; -1.06% in experiment [6]. Moreover, the inhibition in experiment [7] is -0.94%; in experiment [8], 3.11%; in experiment [9] it was 11%; in experiment [10] it was 19.9%; in [11], 79.6%; in experiment [12], 1.87%. For the same molecule, the inhibition was 2.5% in [13]; 2.85% in experiment [14]; 35.8% in [15]; 4.29% in [16]; 23.8% in experiment [17]; 2.79% in [18]. For the same molecule, the figures for the inhibition in [19] and in experiment [20] were 1.76% and 4.04%, respectively.
`c1ccc(-c2n[nH]cc2-c2ccnc(-c3ccc(OCCn4ccnc4)cc3)c2)nc1`: the inhibition in experiment [1] is 2.03%; in [2], 0.34%; in [3] it was 6.98%; in [4] it was 0.38%; in [5], 3.12%; in [6], -0.46%. For the same molecule, the inhibition in [7] was determined as 4.76%; in [8], 19.9%; in [9], 65.9%; in experiment [10], 1.62%; in experiment [11], 11.4%; in [12] it was 3.19%. The inhibition in experiment [13] stood at 19.5%; in experiment [14] it was 1.86%; in experiment [15] it was 3.3%; in [16], 1.49%; in experiment [17] it was 4.59%; in experiment [18] it was 0.89%. Moreover, the inhibition in experiment [19] turned out to be 12.7%; in [20], 0.8%.
Turning to `COc1ccc2ncn(-c3cc(O[C@H](C)c4ccccc4C(F)(F)F)c(C(N)=O)s3)c2c1`, the inhibition in [1] is 1.39%; in [2], -0.98%; in experiment [3], 5.43%; in [4] it was 1.01%; in experiment [5], -1.12%; in [6] it was 0.5%. In addition, the inhibition in experiment [7] was 6.44%; in [8], 2.92%; in experiment [9], 14.1%; in experiment [10], -1.6%; in experiment [11] it was 14.7%; in [12], -1.17%. Moreover, the inhibition in [13] came out at 2.71%; in experiment [14] it was 1.09%; in [15], 3.92%; in experiment [16], 0.71%; in experiment [17], 2.83%; in [18] it was 0.65%. Further, the inhibition stood at 2.2% in [19] and 0.48% in experiment [20].
As to `COc1cc(N2CCN(C(C)C)CC2)ccc1Nc1nc(Nc2cccc3ncccc23)c2cc[nH]c2n1`, the inhibition in experiment [1] is 2.05%; in [2], -1.68%; in experiment [3], -0.17%; in experiment [4], -0.12%; in experiment [5] it was 0.72%; in experiment [6] it was 1.35%. The inhibition in experiment [7] was 1.57%; in experiment [8] it was 1.96%; in [9], 3.64%; in [10], -0.77%; in experiment [11] it was 2.29%; in experiment [12] it was -1.39%. Also, the inhibition is -2.2% in [13]; 0.28% in experiment [14]; 0.54% in experiment [15]; 0.73% in experiment [16]; 6.87% in experiment [17]; 0.42% in experiment [18]. Moreover, the inhibition turned out to be 3.07% in experiment [19] and 34.7% in [20].
Consider `CC1=C(C(=O)Nc2ccc3[nH]ncc3c2)C(c2ccc(F)cc2)N=C(c2ccc(C(F)(F)F)nc2)N1` (stereo not given), for which the inhibition in experiment [1] amounted to 2.33%; in experiment [2], 1.34%; in experiment [3], 1.91%; in experiment [4] it was 1.27%; in experiment [5], 2.08%; in experiment [6], 0.58%. In addition, the inhibition was 1.34% in experiment [7]; 5.88% in experiment [8]; 9.39% in experiment [9]; 4.11% in experiment [10]; 5.44% in experiment [11]; -0.02% in experiment [12]. Moreover, the inhibition in experiment [13] is -2.78%; in experiment [14], 1.78%; in experiment [15], 1.33%; in experiment [16] it was 1.39%; in experiment [17] it was 3.28%; in experiment [18], 3.06%. Also, the results for the inhibition in experiment [19] and in experiment [20] were 2.27% and 1.67%, respectively.
